Compound activity from PubChem BioAssay.
This is a sample that favours compounds with a hit; in the whole collection about 28% have one here.
CYP2C19 inhib = human CYP2C19 inhibition; P33261; CYP2C19 Supersomes, luciferin-H EGE luminescence, 30 min; inhibition, % at 5 µM; 21% of 96,000 active; AID 778;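 active = CYP2C19 inhibition above a set limit at 5 µM in the primary screen, cut at about 50% in these data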;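 also: plate controls were negative control wells for no effect and 2.5 mM tranylcypromine positive control for full effect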
CYP2C19 act = cytochrome P450 2C19 (human) activation; 96,000 tested, under 10 active; AID 1025; P33261; recombinant CYP2C19, luciferin-H EGE luminescence; active compounds read high; 0 = fully inhibited enzyme, 1 = untreated enzyme; activation factor at 5 µM;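 active = activation factor of at least 2 at 5 µM in the primary screen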;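 also: 0 = wells with 2.5 mM tranylcypromine and 1 = vehicle-only wells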
CD11b adhes enh = CD11b/CD18-fibrinogen binding enhancement; activation, % at 10 µM; P05107+P11215; 0.07% of 93,000 active; K562 CD11b/CD18 adhesion to fibrinogen, ATPlite luminescence; AID 1499;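 active = 10 µM primary screen giving 50% or more activity, confirmed by 40% or more on retest at that dose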
CYP2C9 act = increases human cytochrome P450 2C9 activity; AID 1024; activation factor at 5 µM; recombinant CYP2C9, luciferin-H conversion, luminescence; active compounds read high; factor 1 = untreated enzyme, 0 = blocked; 1.4% of 96,000 active;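 active = activation factor of 2 or more for CYP2C9 at a 5 µM dose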;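 also: 0 = sulfaphenazole-blocked wells and 1 = vehicle-only wells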
CD11b adhes inh = blocks human CD11b/CD18 adhesion to fibrinogen; P05107+P11215; K562 CD11b/CD18 adhesion to fibrinogen, ATPlite luminescence; Mn2+ added to activate the integrin; inhibition, % at 10 µM; 0.54% of 93,000 active; AID 1497;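 active = primary inhibition of 50% or more at 10 µM, then 40% or more on retest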
CYP2C9 inhib = blocks human cytochrome P450 2C9; inhibition, % at 5 µM; CYP2C9 Supersomes, luciferin-H conversion, luminescence; 20% of 96,000 active; P11712;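 active = blocking of liver enzyme CYP2C9 beyond about 50% at 5 µM, limit read from the data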
Starred values were filed as active, the others as inactive; · = no result shown.

SMILES | CYP2C19 inhib | CYP2C19 act | CD11b adhes enh | CYP2C9 act | CD11b adhes inh | CYP2C9 inhib
Cc1ccc(C(=O)N[C@H](C(=O)Nc2cc(Cl)cc(Cl)c2)C(C)C)cc1 | · | · | -3 | · | 2 | ·
Cn1cccc1C(=O)OCC(=O)Nc1cc(C(C)(C)C)nn1-c1ccccc1 | 9 | 0.9 | -2 | 0.5 | 0 | 50
CCOC(=O)C1=C(C)NC(=O)C(C#N)C1c1ccco1 (configuration not stated) | 26 | 0.7 | 1 | 0.8 | -6 | 21
O=C(NCCC1=CCCCC1)c1ccc2c(c1)N(Cc1ccccc1)C(=O)CS2 | 49 | 0.5 | 0 | 0.3 | 21 | 75*
O=C(CCn1c(=O)sc2ccccc21)Nc1nc2ccccc2s1 | 18 | 0.8 | 7 | 0.2 | -6 | 80*
Cc1nn(CC(O)Cn2c3c(c4ccccc42)CCN(C)C3=O)c(C)c1Br (configuration not stated) | 91* | 0.1 | 0 | 0.2 | 12 | 81*
S=C1NC(c2ccccc2)N2C(=S)NC(c3ccccc3)N12 (configuration not stated) | 94* | 0.1 | 0 | 0.2 | 19 | 78*
COc1ccccc1N1CCN(C(=O)Cn2nc(C(F)(F)F)c3c2CCC3)CC1 | 48 | 0.5 | -2 | 1.9 | -4 | -94
O=C(NCCO)c1ccc2nc(-c3ccco3)c(-c3ccco3)nc2c1 | 10 | 0.9 | -1 | 1 | -12 | 3
CCn1c(N)c(C(=O)NCC2CCCO2)sc1=S (configuration not stated) | 10 | 0.9 | 0 | 0.9 | -12 | 8
O=C(O)CCCCCN=C1CCc2ccccc2N1 | -7 | 1.1 | 0 | 1 | 8 | 2
Cc1cc(C)cc(N(CCC(=O)O)S(=O)(=O)c2ccc(Cl)cc2)c1 | · | · | -4 | · | 24 | ·
O=C(Cc1ccccc1)Nc1nc(-c2cccs2)cs1 | 49 | 0.5 | 0 | 0.6 | -1 | 44
CCC(=O)c1ccc(OCC(O)CN(CCc2ccccc2)Cc2ccccc2)cc1 (configuration not stated) | 53* | 0.5 | -3 | 0.3 | 18 | 70*
O=C(COc1ccc(Cl)cc1)NCCSCc1cccc(Cl)c1 | 45 | 0.6 | · | 0.7 | · | 28
CCCCN=Cc1sc2ccc(OCC)cc2c1O | 94* | 0.1 | 6 | 1.1 | 17 | -9
O=C(CN(C1CCCCC1)S(=O)(=O)c1ccc(F)cc1)NCc1ccncc1 | 86* | 0.1 | 1 | 0.2 | 48 | 83*
CCOC(=O)N1CCC(NC(=O)c2csc3c2CCCC3)CC1 | 14 | 0.9 | -11 | 1.3 | 3 | -29
O=c1c2[nH]c3ccccc3c2ncn1CCC1=CCCCC1 | 67* | 0.3 | 0 | 0.7 | -7 | 34
Cc1nc(NS(=O)(=O)c2cccs2)c2c3c(sc2n1)CCC3 | -8 | 1.1 | 0 | 1 | 5 | 3
CCCCOc1cccc(NC(=O)CSc2nccn2C)c1 | 31 | 0.7 | 3 | 1 | -38 | 0
O=S(=O)(c1cccc(F)c1)N1CCN(Cc2ccc3c(c2)OCO3)CC1 | 91* | 0.1 | -2 | 0.1 | 2 | 86*
Cc1cnnn1-c1ccc(C(=O)CCl)cc1 | -26 | 1.3 | · | 1.1 | · | -14
COc1ccc(/C=N/n2c(N)c(S(=O)(=O)c3cccs3)c3nc4ccccc4nc32)cc1OC | 1 | 1 | 13 | 0.2 | -9 | 77*
COCCNc1cc(C)nc2c3c(C)cc(C)nc3nn12 | -4 | 1 | -4 | 0.9 | 3 | 13
SMILES | CYP2C19 inhib | CYP2C19 act | CD11b adhes enh | CYP2C9 act | CD11b adhes inh | CYP2C9 inhib
CC(=O)c1c(C(C)=O)c(C)n(Cc2ccc(Cl)cc2)c1C | 86* | 0.1 | 3 | 0.7 | 15 | 33
COc1ccc(S(=O)(=O)N2CCN(S(=O)(=O)c3ccc4c(c3)OCCO4)CC2)cc1 | 2 | 1 | 2 | 1 | -12 | 4
Cc1ccc(S(=O)(=O)C2(C(=O)NCc3ccc4c(c3)OCO4)CC2)cc1 | 69* | 0.3 | 4 | 0.4 | -24 | 64*
CC(C)CC(=O)NC(=S)Nc1ccc(NC(=O)c2cccs2)cc1 | 6 | 0.9 | -2 | 0.9 | 16 | 12
COc1ccc(-c2noc(COc3ccccc3OC)n2)cc1OC | 78* | 0.2 | 1 | 1.7 | 5 | -73
CCN(CC)c1ccc(C2C(C(=O)Nc3ccccn3)=C(C)NC3=C2C(=O)CC(C)(C)C3)cc1 (configuration not stated) | 42 | 0.6 | 5 | 0.1 | -4 | 94*
COc1ccccc1C(=O)Nc1sc2c(c1C(=O)NCc1ccco1)CCCC2 | 18 | 0.8 | -2 | 0.2 | 1 | 84*
O=C(NCCCN=C1NS(=O)(=O)c2ccccc21)c1ccc(S(=O)(=O)N2CCCCC2)cc1 | 19 | 0.8 | -3 | 0.5 | 11 | 54*
CN(Cc1ccccc1)Cc1c[nH]c2ccccc12 | 88* | 0.1 | -2 | 1 | 8 | 4
COc1ccc(-n2c(SCC(=O)Nc3ccc4c(c3)OCO4)nc3c(c2=O)SCC3)cc1 | 41 | 0.6 | -6 | 0.4 | 0 | 58*
C=CCn1c(C)cc(C(=O)CSc2nc3ccccc3[nH]2)c1C | 62* | 0.4 | · | 0.3 | · | 68*
O=C1C=C(N2CCN(C3=CC(=O)CCC3)CC2)CCC1 | 0 | 1 | -1 | 1.1 | -6 | -13
COCC(C)n1c(C)cc(C(=O)COC(=O)c2c(C)nn(-c3ccccc3)c2C)c1C (configuration not stated) | 62* | 0.4 | 1 | 0.6 | -4 | 41
COc1ccccc1NC(=O)c1sc2ncn(Cc3ccc(C)cc3)c(=O)c2c1C | 84* | 0.2 | 54 | 1.4 | -9 | -42
CCOC(=O)/C(=N\Nc1cc(C(F)(F)F)ccc1Cl)N(CC)CC | 80* | 0.2 | -1 | 0.6 | 4 | 42
CC(=O)c1c(OC(=O)c2ccc(C)cc2)c2ccccc2n1C | 34 | 0.7 | 0 | 0.8 | -41 | 22
COC(=O)c1c(NC(=O)CN2CCCC(C)C2)c2c(C)cccc2n1C (configuration not stated) | 11 | 0.9 | 1 | 1 | -4 | -3
COc1ccc(Cn2c(SCc3cc(C)ccc3C)nc3cc(OC)c(OC)cc3c2=N)cc1 | 37 | 0.6 | · | 0.4 | · | 56*
CCC1(c2ccc(Cl)cc2)NC(=S)N(c2ccccc2)N1 (configuration not stated) | · | · | 0 | · | 6 | ·
Cc1csc(Sc2nc3c(c(=O)[nH]c(=O)n3C)n2CCCc2ccccc2)n1 | -3 | 1 | -7 | 0.9 | -8 | 8
COc1ccc(S(=O)(=O)NCCC(=O)NCc2ccc(F)cc2)cc1 | 1 | 1 | -2 | 2.8* | 16 | -176
CCOC(=O)Nc1ccc([N+](=O)[O-])cc1C | · | · | 1 | · | 0 | ·
CC(C)c1nnc(-c2ccc(Cl)cc2)c(N(C)C)n1 | 33 | 0.7 | · | 0.9 | · | 15
Cc1ccc(S(=O)(=O)Nc2cc(Cl)c(O)cc2C)cc1 | 98* | 0 | 0 | 2.3* | 18 | -127
